High-throughput results from PubChem BioAssay.
An excerpt weighted towards active compounds, which were near 1.8% of everything screened.
MEX-5 binding: C. elegans MEX-5 TCR-2 RNA binding activity; hit rate 0.38% among 300,000; MEX-5/FITC-TCR2 RNA binding, fluorescence polarization; stronger effect = lower value; activity score (negative = inhibition of binding), % at 10 µM;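 active = inhibition past about -25% in most replicates, and total fluorescence under double the plate's negative control median, limit read from the data; inconclusive = replicates evenly split on the limit, or fluorescence at least double controls; inactive = too little inhibition in most replicates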
Target sequence (Q9XUB2 whole entry, looked up): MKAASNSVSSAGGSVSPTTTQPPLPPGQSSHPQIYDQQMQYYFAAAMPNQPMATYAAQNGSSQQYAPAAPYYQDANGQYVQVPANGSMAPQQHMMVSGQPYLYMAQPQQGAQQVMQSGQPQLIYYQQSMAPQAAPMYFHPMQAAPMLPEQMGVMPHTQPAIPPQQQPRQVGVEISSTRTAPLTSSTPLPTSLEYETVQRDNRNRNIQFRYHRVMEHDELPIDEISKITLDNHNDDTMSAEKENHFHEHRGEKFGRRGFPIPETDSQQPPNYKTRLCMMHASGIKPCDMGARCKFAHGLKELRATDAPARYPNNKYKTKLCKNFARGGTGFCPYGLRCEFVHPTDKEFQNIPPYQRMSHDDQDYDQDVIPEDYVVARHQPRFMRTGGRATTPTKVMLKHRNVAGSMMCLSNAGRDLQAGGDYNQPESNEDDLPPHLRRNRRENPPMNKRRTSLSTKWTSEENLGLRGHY
PABP FP inh: PABP-poly(A) binding inhibition. PABP-poly(A) RNA binding, fluorescence polarization. calls only at 35 µM. hit rate 1% among 290,000. AID 2014;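 also: calls also rest on retests at 20 µM and on dose response follow-up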
EBV gp42 inh: inhibitors of Epstein-Barr virus glycoprotein 42; AID 1085; hit rate 0.42% among 220,000; Q1HVG2; Fluorescence polarization binding assay, mP read-out; inhibition, % (tested at 21.74 µM); in the data active = inhibition above about 50%
MLLE-PAM2 inh: blocks PAM2 peptide binding to the PABP1 MLLE domain; P11940; GST-MLLE / FITC-PAM2 fluorescence polarization; inhibition, % at 20 µM; hit rate 0.36% among 360,000; AID 588489; in the data active = inhibition above about 35%, passing the limit was not always enough
eIF4H FP inh: inhibitors of RNA binding by human eIF4H; hit rate 0.94% among 290,000; eIF4H fluorescence polarization binding assay; AID 2012; inhibition, % at 35 µM; Q15056;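 also: calls also rest on retests at 20 µM and on dose response follow-up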
Of the large screens only hits and unclear results are named; the others gave an inactive call. Unless noted, no rule for the calls is given here.

Cc1ccc(N2C(=O)C3C(C2=O)C(C(=O)c2ccc(Cl)cc2)N2CCCC32)cc1 (stereo not drawn)	EBV gp42 inh 51.9
Oc1ccc2ccccc2c1C=Nc1ccc(Cl)cn1	PABP FP inh active, EBV gp42 inh 82, eIF4H FP inh 85
CCCCCCCCC(c1nc2ccccc2[nH]1)N1CCN=C1c1cc2ccccc2[nH]1 (stereo not drawn)	none (no result: MEX-5 binding, PABP FP inh, EBV gp42 inh, eIF4H FP inh)
CCc1nc2c(OCCn3cccc3)cccn2c1N(C)C(=O)C1CC1	none (no result: MEX-5 binding, PABP FP inh, EBV gp42 inh, eIF4H FP inh)
COC(=O)N1CCCCC1c1cc(C(=O)Nc2cccc3c2CCCC3)no1 (stereo not drawn)	none (no result: MEX-5 binding, PABP FP inh, EBV gp42 inh, eIF4H FP inh)
O=C(O)CCC(=O)Nc1ccccc1N1CCOCC1	PABP FP inh active, eIF4H FP inh 14
CCC(C)(C)n1nnnc1C(c1cc2ccc(OC)cc2[nH]c1=O)N1CCc2ccccc2C1 (stereo not drawn)	MLLE-PAM2 inh 72
CN(C)c1ccc2nc3ccc(=[N+](C)C)cc-3sc2c1	MEX-5 binding -33, eIF4H FP inh inconclusive
CCCCCCn1c(=O)[nH]c2nc3cc(N)c(C)cc3nc2c1=O	PABP FP inh active, EBV gp42 inh 148 (no result: MEX-5 binding)
CCC(/C=C1\Sc2ccc(OC)cc2N1CC)=C\c1sc2ccc(OC)cc2[n+]1CCCS(=O)(=O)[O-]	none
Cc1ncc([N+](=O)[O-])n1CC(=O)Nc1ccccc1Cl	none (no result: MEX-5 binding, PABP FP inh, EBV gp42 inh, eIF4H FP inh)
O=c1[nH]c2cc3c(cc2cc1CN(Cc1ccccc1)Cc1nnnn1Cc1ccco1)OCCO3	none
COC(=O)C(C(=O)OC)[C@@H]1C=C[C@H](C[N+](=O)[O-])N(C(C)=O)C1	none (no result: MEX-5 binding, PABP FP inh, EBV gp42 inh, eIF4H FP inh)
CC(C)NC(=O)c1sc2nc(-c3cccs3)cc(-c3cccs3)c2c1N	EBV gp42 inh 64 (no result: MLLE-PAM2 inh)
CCOc1cccc(=O)c2c(C)n(C)c(C)c12	PABP FP inh active, eIF4H FP inh 59.6
Cc1cccn2c(=O)c(C=O)c(N3CCCCC3)nc12	none
CCN(CCNCC(O)COCc1ccc(Cl)cc1)c1cccc(C)c1 (stereo not drawn)	eIF4H FP inh 14.0
O=[N+]([O-])c1ccc(Cl)c2c1C1C=CCC1C(c1ccccn1)N2 (stereo not drawn)	none
O=C(/C(=C(\[O-])c1ccccc1)[n+]1ccc2ccccc2c1)c1ccccc1	EBV gp42 inh 74
CC1C(=O)NN=C1C(=O)N/N=C\c1ccc(O)cc1O (stereo not drawn)	MEX-5 binding -62
NS(=O)(=O)c1ccc2c(c1)C1C=CCC1C(C1CC=CCC1)N2 (stereo not drawn)	PABP FP inh active, eIF4H FP inh 53
Nc1nc(Sc2c([N+](=O)[O-])cc(C(F)(F)F)cc2[N+](=O)[O-])n[nH]1	MLLE-PAM2 inh 39
COc1ccc(CNC(=O)COC(=O)c2cc(-c3ccco3)nc3ccccc23)cc1	eIF4H FP inh 90 (no result: MEX-5 binding, MLLE-PAM2 inh)
CCOC(=O)c1ccccc1NC(=O)c1ccc2nccnc2c1	eIF4H FP inh 68
O=C(NCc1ccncc1)c1ccc(N2CCCC2)c([N+](=O)[O-])c1	none
CN(Cc1ccccc1)C1=CC(=[N+]2CCCCC2)CC(C)(C)C1	PABP FP inh active
CC(CC(c1ccccc1)N1CCc2ccccc2C1)=NO (stereo not drawn)	none (no result: MEX-5 binding, PABP FP inh, EBV gp42 inh, eIF4H FP inh)
O=C(OCC(=O)N1CCN(C(=O)c2ccco2)CC1)c1cc(-c2ccco2)nc2ccccc12	PABP FP inh active, EBV gp42 inh 76, eIF4H FP inh 85
N#Cc1c(-c2ccccc2)[nH]c(=S)[nH]c1=O	none
O=C(NC(=S)Nc1ccc(S(=O)(=O)Nc2nccs2)cc1)c1cccnc1	MLLE-PAM2 inh 40.8
O=C(OCC(=O)C12CC3CC(CC(C3)C1)C2)c1ccc(O)cc1	none (no result: MEX-5 binding, PABP FP inh, EBV gp42 inh, eIF4H FP inh)
Cc1cccn2c(=O)c(/C=C(\C#N)S(=O)(=O)c3ccccc3)c(N3CCN(Cc4ccccc4)CC3)nc12	PABP FP inh active, eIF4H FP inh 78 (no result: EBV gp42 inh)
COc1ccc(C(=O)N(C)[C@H]2C[C@H]3c4[nH]c5ccccc5c4CCN3C(=O)[C@H]2CO)cc1	none (no result: MEX-5 binding, PABP FP inh, EBV gp42 inh, eIF4H FP inh)
COc1ccc(CNC(=O)COC(=O)c2cc(C)nc3ccccc23)cc1	none (no result: MEX-5 binding, PABP FP inh, EBV gp42 inh, eIF4H FP inh)
CC(C)n1c(=O)c2ccccc2n1Cc1cn(-c2ccc(Cl)cc2)nn1	none (no result: MEX-5 binding, PABP FP inh, EBV gp42 inh, eIF4H FP inh)
CN(C)c1ccc(-c2ccnc3c2CC(C)(C(=O)Nc2ccc(Cl)c(C(F)(F)F)c2)O3)cc1 (stereo not drawn)	none (no result: MEX-5 binding, PABP FP inh, EBV gp42 inh, eIF4H FP inh)
O=C(NCC1CCCCC1)c1csc([C@@H]2C[C@H](O)[C@@H](CO)O2)n1	none (no result: MEX-5 binding, PABP FP inh, EBV gp42 inh, eIF4H FP inh)
CC1=NN(c2ccccc2)C(=O)/C1=C/c1ccc(-c2ccc(C)c(C(=O)O)c2)o1	none (no result: PABP FP inh, EBV gp42 inh, MLLE-PAM2 inh, eIF4H FP inh)
CCOC(=O)CCCCC(=O)c1[nH]c(=O)[nH]c1CSc1nc(-c2ccccc2)c(C#N)c(=O)[nH]1	MLLE-PAM2 inh 40.3
C[C@@H]1CCCCO[C@@H](CN(C)Cc2ccncc2)[C@@H](C)CN([C@H](C)CO)C(=O)c2cc(NC(=O)c3ccccc3)ccc2O1	none (no result: MEX-5 binding, PABP FP inh, EBV gp42 inh, eIF4H FP inh)
Cc1ccc(/C=C/C(=O)OCc2nc(N)nc(Nc3ccccc3C)n2)o1	EBV gp42 inh 85.5
COc1cc2c(cc1OC)CN(C(=O)CN1CCN(S(=O)(=O)c3ccccc3Br)CC1)CC2	none (no result: EBV gp42 inh)
